In this experiment the target is T1, GST-Ap-NF-kB RHD (Exaiptasia pallida (Aiptasia), UniProt A0A913YAJ5 2-422).
T1 sequence: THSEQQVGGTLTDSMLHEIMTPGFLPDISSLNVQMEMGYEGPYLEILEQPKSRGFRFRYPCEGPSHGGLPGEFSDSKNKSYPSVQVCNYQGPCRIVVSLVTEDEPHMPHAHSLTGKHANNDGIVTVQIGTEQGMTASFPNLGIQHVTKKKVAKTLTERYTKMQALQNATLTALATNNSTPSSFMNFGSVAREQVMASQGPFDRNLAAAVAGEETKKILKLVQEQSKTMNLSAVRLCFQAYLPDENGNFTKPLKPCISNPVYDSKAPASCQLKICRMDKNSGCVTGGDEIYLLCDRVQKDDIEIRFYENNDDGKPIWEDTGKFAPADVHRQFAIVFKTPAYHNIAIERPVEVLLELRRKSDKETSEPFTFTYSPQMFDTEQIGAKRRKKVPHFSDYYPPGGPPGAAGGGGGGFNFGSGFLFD
In words: protein-binding microarray (PBM); PBM: ~300 nM protein, 6 mM HEPES pH 7.8, 80 mM KCl, 0.5 mM EDTA, 0.5 mM EGTA, 6% glycerol, 35 ng/ul poly-dIdC, 1% milk, 1 h, room temperature; Ap Aiptasia and Nv Nematostella (sea anemones) / Co Capsaspora / Aq Amphimedon (sponge) / Dm Drosophila / Hu human; RHD is the Rel homology domain; high values mean tight binding. Particulars: dsDNA, one strand shown.
Consider “CCGATTAACATCAGACAATCCCCTGATGTTAATCGGGTCTTGATTCGCTTGACGCTGCTG”, for which the binding signal was 6.6 z-score.

In the case of “CCGATTAACATCAGGAAAACCCCTGATGTTAATCGGGTCTTGATTCGCTTGACGCTGCTG”, the binding signal was 8.2 z-score.

As for “CCGATTAACATCAGGGAAATCACTGATGTTAATCGGGTCTTGATTCGCTTGACGCTGCTG”, the binding signal stood at 3.41 z-score.

With “CCGATTAACATCAGGAAAATCCCTGATGTTAATCGGGTCTTGATTCGCTTGACGCTGCTG”, the binding signal worked out at 5.62 z-score.

Take “CCGATTAACATCAAAAAGCCCCCTGATGTTAATCGGGTCTTGATTCGCTTGACGCTGCTG”: the binding signal stood at 7.94 z-score.

“CCGATTAACATCAAATCTCCCCCTGATGTTAATCGGGTCTTGATTCGCTTGACGCTGCTG” yielded a binding signal of 8.37 z-score.

“CCGATTAACATCACACTACCCCCTGATGTTAATCGGGTCTTGATTCGCTTGACGCTGCTG” gave a binding signal of 4.66 z-score.

For “CCGATTAACATCAGGGGGAAACATGATGTTAATCGGGTCTTGATTCGCTTGACGCTGCTG”, the binding signal was 6.11 z-score.

On to “CCGATTAACATCAGGGGGAACGATGATGTTAATCGGGTCTTGATTCGCTTGACGCTGCTG”, for which the binding signal was 5.18 z-score.

As to “CCGATTAACATCAAGTATCCCCCTGATGTTAATCGGGTCTTGATTCGCTTGACGCTGCTG”, the binding signal is 6.69 z-score.

“CCGATTAACATCAATCTTTCCCCTGATGTTAATCGGGTCTTGATTCGCTTGACGCTGCTG” came in with a binding signal of 5.5 z-score.

The sequence “CCGATTAACATCAAAATTACCCATGATGTTAATCGGGTCTTGATTCGCTTGACGCTGCTG” returned a binding signal of 2.8 z-score.

“CCGATTAACATCACAAAAGTCCCTGATGTTAATCGGGTCTTGATTCGCTTGACGCTGCTG”: the binding signal turned out to be 7.21 z-score.

On to “CCGATTAACATCAGGGGGCAATATGATGTTAATCGGGTCTTGATTCGCTTGACGCTGCTG”, for which the binding signal amounted to 3.43 z-score.

In the case of “CCGATTAACATCAGGGGACTACCTGATGTTAATCGGGTCTTGATTCGCTTGACGCTGCTG”, the binding signal was found to be 7.56 z-score.

“CCGATTAACATCACGGGATTTGGTGATGTTAATCGGGTCTTGATTCGCTTGACGCTGCTG” displayed a binding signal of 1.89 z-score.

“CCGATTAACATCACAAAGTCCCCTGATGTTAATCGGGTCTTGATTCGCTTGACGCTGCTG” yielded a binding signal of 7.77 z-score.

Take “CCGATTAACATCAGAAATATCCCTGATGTTAATCGGGTCTTGATTCGCTTGACGCTGCTG”: the binding signal came out at 2.4 z-score.

In turn, “CCGATTAACATCAGGGGGTTGGATGATGTTAATCGGGTCTTGATTCGCTTGACGCTGCTG” came in with a binding signal of 4.25 z-score.

In turn, “CCGATTAACATCACTACCCCCCCTGATGTTAATCGGGTCTTGATTCGCTTGACGCTGCTG” showed a binding signal of 3.87 z-score.

Take “CCGATTAACATCAAATTCCCGGGTGATGTTAATCGGGTCTTGATTCGCTTGACGCTGCTG”: the binding signal was 3.33 z-score.

Consider “CCGATTAACATCAAATTACCCCCTGATGTTAATCGGGTCTTGATTCGCTTGACGCTGCTG”, for which the binding signal was 6.8 z-score.

The sequence “CCGATTAACATCAAAAAAACCCCTGATGTTAATCGGGTCTTGATTCGCTTGACGCTGCTG” displayed a binding signal of 9.17 z-score.

On to “CCGATTAACATCAGGGGATACACTGATGTTAATCGGGTCTTGATTCGCTTGACGCTGCTG”, for which the binding signal stood at 4.44 z-score.

As to “CCGATTAACATCAATTTTCCCCATGATGTTAATCGGGTCTTGATTCGCTTGACGCTGCTG”, the binding signal was found to be 6.24 z-score.

For “CCGATTAACATCAAAAATCCCACTGATGTTAATCGGGTCTTGATTCGCTTGACGCTGCTG”, the binding signal amounted to 3.51 z-score.

The sequence “CCGATTAACATCAGCAATTCCCCTGATGTTAATCGGGTCTTGATTCGCTTGACGCTGCTG” returned a binding signal of 7.03 z-score.

For the sequence “CCGATTAACATCAGGGAAAAGTATGATGTTAATCGGGTCTTGATTCGCTTGACGCTGCTG”, the binding signal worked out at 3.35 z-score.

“CCGATTAACATCAATAACCCCCCTGATGTTAATCGGGTCTTGATTCGCTTGACGCTGCTG” gave a binding signal of 6.33 z-score.

In the case of “CCGATTAACATCAGGGCATCCCCTGATGTTAATCGGGTCTTGATTCGCTTGACGCTGCTG”, the binding signal came out at 7.7 z-score.

Turning to “CCGATTAACATCAGGGGGAGATATGATGTTAATCGGGTCTTGATTCGCTTGACGCTGCTG”, the binding signal was 5.8 z-score.

For the sequence “CCGATTAACATCAGGGGATCCCCTGATGTTAATCGGGTCTTGATTCGCTTGACGCTGCTG”, the binding signal stood at 14.6 z-score.

The sequence “CCGATTAACATCACCCAATTCCCTGATGTTAATCGGGTCTTGATTCGCTTGACGCTGCTG” had a binding signal of 3.33 z-score.

“CCGATTAACATCAAGGGGAAAACTGATGTTAATCGGGTCTTGATTCGCTTGACGCTGCTG” came in with a binding signal of 7.51 z-score.

The sequence “CCGATTAACATCAGGAAATCCCCTGATGTTAATCGGGTCTTGATTCGCTTGACGCTGCTG” showed a binding signal of 10.8 z-score.

On to “CCGATTAACATCATTTGGGAAAATGATGTTAATCGGGTCTTGATTCGCTTGACGCTGCTG”, for which the binding signal stood at 1.08 z-score.

Turning to “CCGATTAACATCAATATTCCCCATGATGTTAATCGGGTCTTGATTCGCTTGACGCTGCTG”, the binding signal was 7.4 z-score.

In the case of “CCGATTAACATCAGATTTCCCCCTGATGTTAATCGGGTCTTGATTCGCTTGACGCTGCTG”, the binding signal stood at 8.72 z-score.

In turn, “CCGATTAACATCAGGGCTGCCCCTGATGTTAATCGGGTCTTGATTCGCTTGACGCTGCTG” came in with a binding signal of 4.09 z-score.
